# According to PubChem BioAssay (NCATS):
# Inconclusive results are not listed. A call without a number means that no potency is given here. Activity calls are given as the source filed them. Calls follow the shape of the dose curve; as a rule, active = well fitted activation curve with a large enough effect; inconclusive = small, poorly fitted or top-dose-only effect; inactive = no such curve, though single readings can be large or run the other way.
# Molecular target: Rap guanine nucleotide exchange factor 3 (Homo sapiens) (UniProt O95398)
# Sequence (O95398 whole entry, looked up): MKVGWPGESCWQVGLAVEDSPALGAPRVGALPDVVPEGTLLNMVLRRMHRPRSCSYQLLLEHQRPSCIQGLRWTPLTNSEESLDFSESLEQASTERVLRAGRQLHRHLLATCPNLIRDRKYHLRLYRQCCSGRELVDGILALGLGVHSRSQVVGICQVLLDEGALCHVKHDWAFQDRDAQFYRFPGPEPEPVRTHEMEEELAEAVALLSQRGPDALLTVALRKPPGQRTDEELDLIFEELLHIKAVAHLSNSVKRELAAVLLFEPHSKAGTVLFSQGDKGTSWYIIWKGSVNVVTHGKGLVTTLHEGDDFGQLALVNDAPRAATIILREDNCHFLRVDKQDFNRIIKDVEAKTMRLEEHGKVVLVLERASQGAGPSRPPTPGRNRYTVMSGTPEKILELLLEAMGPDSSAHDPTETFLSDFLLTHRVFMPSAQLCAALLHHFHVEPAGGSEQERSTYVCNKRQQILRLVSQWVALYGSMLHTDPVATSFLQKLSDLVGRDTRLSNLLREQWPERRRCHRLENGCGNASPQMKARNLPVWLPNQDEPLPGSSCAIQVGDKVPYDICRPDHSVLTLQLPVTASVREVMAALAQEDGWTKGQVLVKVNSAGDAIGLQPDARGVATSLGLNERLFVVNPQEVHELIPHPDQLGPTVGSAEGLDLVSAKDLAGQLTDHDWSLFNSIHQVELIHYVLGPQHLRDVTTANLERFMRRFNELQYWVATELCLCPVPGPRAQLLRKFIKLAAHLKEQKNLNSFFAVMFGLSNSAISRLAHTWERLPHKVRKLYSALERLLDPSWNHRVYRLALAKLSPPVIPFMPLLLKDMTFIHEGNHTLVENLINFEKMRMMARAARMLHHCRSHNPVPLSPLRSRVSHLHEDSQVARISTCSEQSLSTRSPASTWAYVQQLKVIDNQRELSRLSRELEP
# Test: Confirmatory qHTS for agonist of cAMP-regulated guanine nucleotide exchange factor 3 (EPAC1) (AID 1645881); also: nearly all actives have a fitted effect of over 75% in size;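 as to activation: EPAC1 catalysed release of BODIPY-GDP from Rap1B seen as fluorescence loss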
# Settings: EPAC1 Rap1B BODIPY-GDP exchange fluorescence; series mostly up to 271 µM
# Potency is read from the fitted curve at half-maximal effect.
row,SMILES,Potency
1,Nc1ccc2cc3ccc(N)cc3nc2c1,17.7 µM (active)
2,CCC(=O)O[C@H]1[C@H](O[C@@H]2[C@@H](C)[C@H](O[C@H]3C[C@@](C)(OC)[C@@H](O)[C@H](C)O3)[C@@H](C)C(=O)O[C@H](CC)[C@@](C)(O)[C@H](O)[C@@H](C)C(=O)[C@H](C)C[C@@]2(C)O)O[C@H](C)C[C@@H]1N(C)C,inactive
3,COC(=O)C1=C(C)NC(COC(N)=O)=C(C(=O)OC(C)C)C1c1cccc(Cl)c1Cl (configuration not stated),inactive
4,Nc1cccc2c(N)cccc12,inactive

# Molecular target: Rap guanine nucleotide exchange factor 4 (Homo sapiens) (UniProt Q8WZA2)
# Sequence (Q8WZA2 whole entry, looked up): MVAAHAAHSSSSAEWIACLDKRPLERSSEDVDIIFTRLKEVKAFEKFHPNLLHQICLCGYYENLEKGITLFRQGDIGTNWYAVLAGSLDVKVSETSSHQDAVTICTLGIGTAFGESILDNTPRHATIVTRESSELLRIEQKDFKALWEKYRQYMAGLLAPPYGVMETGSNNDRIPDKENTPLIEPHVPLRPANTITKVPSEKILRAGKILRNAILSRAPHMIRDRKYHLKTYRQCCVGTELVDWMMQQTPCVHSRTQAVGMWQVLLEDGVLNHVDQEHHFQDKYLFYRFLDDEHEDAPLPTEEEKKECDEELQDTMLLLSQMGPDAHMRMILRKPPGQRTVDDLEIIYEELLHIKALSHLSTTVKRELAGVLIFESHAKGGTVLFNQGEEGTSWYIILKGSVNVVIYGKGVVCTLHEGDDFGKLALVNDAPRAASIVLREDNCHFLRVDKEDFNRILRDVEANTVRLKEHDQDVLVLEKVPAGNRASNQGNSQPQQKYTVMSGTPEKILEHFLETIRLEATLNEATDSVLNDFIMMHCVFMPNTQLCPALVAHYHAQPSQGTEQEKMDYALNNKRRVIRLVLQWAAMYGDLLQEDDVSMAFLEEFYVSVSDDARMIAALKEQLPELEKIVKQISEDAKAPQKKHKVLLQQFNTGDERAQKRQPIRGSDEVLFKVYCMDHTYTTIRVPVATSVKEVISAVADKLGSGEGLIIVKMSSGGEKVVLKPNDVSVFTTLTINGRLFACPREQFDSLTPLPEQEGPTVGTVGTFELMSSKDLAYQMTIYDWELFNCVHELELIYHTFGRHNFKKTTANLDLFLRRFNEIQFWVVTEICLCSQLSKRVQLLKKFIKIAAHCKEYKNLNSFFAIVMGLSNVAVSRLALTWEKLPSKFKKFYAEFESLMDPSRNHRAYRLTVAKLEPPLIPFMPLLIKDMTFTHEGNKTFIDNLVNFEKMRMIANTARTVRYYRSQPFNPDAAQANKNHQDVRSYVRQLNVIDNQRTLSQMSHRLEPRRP
# Test: Confirmatory qHTS for agonist of cAMP-regulated guanine nucleotide exchange factor 4 (EPAC2) (AID 1645884);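 also: nucleotide exchange releases bodipy-GDP from Rap1 and this lowers its fluorescence; nearly all actives have a fitted effect of over 65% in size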
# Settings: EPAC2 GEF activity, Rap1B-BODIPY-GDP fluorescence; series mostly up to 154 µM
row,SMILES,Potency
1,Nc1ccc2cc3ccc(N)cc3nc2c1,22.3 µM (active)
2,CCC(=O)O[C@H]1[C@H](O[C@@H]2[C@@H](C)[C@H](O[C@H]3C[C@@](C)(OC)[C@@H](O)[C@H](C)O3)[C@@H](C)C(=O)O[C@H](CC)[C@@](C)(O)[C@H](O)[C@@H](C)C(=O)[C@H](C)C[C@@]2(C)O)O[C@H](C)C[C@@H]1N(C)C,inactive
3,COC(=O)C1=C(C)NC(COC(N)=O)=C(C(=O)OC(C)C)C1c1cccc(Cl)c1Cl (configuration not stated),inactive
